# Measured values taken from PubChem BioAssay (Tox21).
# “And” between values parts separate entries of the source, which are not always exact repeats. Identical values can stand only once. Records with an inconclusive call do not appear. Where a call stands in place of a potency, no number is given. The source holds several records for some structures; these can differ, active in one and inactive in another. The source made the active and inactive calls. Calls come from the whole dose curve; as a rule, active = well fitted cell-killing curve with a large enough effect in the repeat runs; inconclusive = weak or mixed curves; inactive = flat fitted curve, though single readings scatter.
# Test: qHTS RealTime-Glo MT Cell Viability Assay in HepG2 cells - 32 hour (AID 1224877); note: nearly all actives have a fitted effect of over 55% in size
# Conditions: RealTime-Glo luminescence; series mostly up to 76.8 µM; activity change, negative = cytotoxic: at the top concentration
# Excerpt: U.S. Tox21 Program National Center for Advancing Translational Sciences [NCATS] NIH Chemical Genomics Center [NCGC] U.S. Environmental Protection Agency [EPA] National Institutes of Environmental Health Sciences [NIEHS] National Toxicology Program [NTP] U.S. Food and Drug Administration [FDA] Tox21 Assay Overview: Measure of cell viability is critical in the cell-base assay. Analysis of cell viability is necessary for the characterization of cell responses to cytotoxic drugs and environmental stress. A RealTime-Glo MT Cell Viability Assay to monitor cell viability in real time of continues cell culture during 40 hours of compound treatment was used to screen Tox21 10K library compounds in HepG2 cells. The RealTime-Glo MT Cell Viability Assay is a nonlytic, homogeneous, bioluminescent method to measure cell viability in real time using a simple, plate-based method. The assay involves adding NanoLuc luciferase and a cell-permeant prosubstrate to cells in culture. Viable cells reduce the proprietary prosubstrate to generate a substrate for NanoLuc luciferase. This substrate diffuses from cells into the surrounding culture medium, where it is rapidly used by the NanoLuc Enzyme to produce a luminescent signal. The signal correlates with the number of viable cells, making the assay well suited for cytotoxicity studies.
# Tox21 Assay Protocol Summary: The mixture of HepG2 cell suspension and reagents were dispensed at 600cells/6 ul/well in 1536-well tissue culture treated black solid bottom plates using a Multidrop dispenser. After the assay plates were incubated at a 37 C/5% CO2 incubator for 5 hours, 23 nL of compounds dissolved in DMSO, positive and negative controls was transferred to the assay plate by a pintool work station. The plates were incubated at 37 C for 40 hours. The luminescence intensity were measured at 0h, 8h, 16h, 24h, 32h and 40h time points using ViewLux plate reader during compound treatment.
# Potency is the fitted concentration of half-maximal effect.
Structure (SMILES),Potency,"activity change, negative = cytotoxic"
CCCCCCOCCOCCO,inactive,
CC(C)[C@@H]1CC[C@@H](C)CC1=O,inactive,
COC(=O)C(C)Oc1ccc(Oc2ncc(C(F)(F)F)cc2Cl)cc1 (stereo not given),inactive,
NCCOCCO,inactive,
C=C[C@H]1CN2CC[C@H]1C[C@@H]2[C@@H](O)c1ccnc2ccc(OC)cc12,inactive,
FC(F)(F)C(Cl)Br (stereo not given),inactive,
CCO[Si](CCCNC(N)=O)(OCC)OCC,inactive,
CC(=O)Oc1ccc(C(c2ccc(OC(C)=O)cc2)c2ccccn2)cc1,inactive,
Nc1ccc2c(O)cc(S(=O)(=O)O)cc2c1,inactive,
Cc1ccc(C(C)(C)C)cc1,inactive,
CN(C)C,inactive,
OC[C@@H](O)[C@@H](O[C@@H]1O[C@H](CO)[C@H](O)[C@H](O)[C@H]1O)[C@H](O)[C@@H](O)CO,inactive,
CCCOCCO,inactive,
COC(=O)c1ccc(C)cc1,inactive,
C=CC(C)(O)CCC=C(C)C (stereo not given),inactive,
C/C=C/C(=O)N(CC)c1ccccc1C,inactive,
CN(C)CCCN1c2ccccc2Sc2ccc(Cl)cc21,34.7 µM (active) and 23.9 µM (active),
C=C[C@H]1CN2CC[C@H]1C[C@H]2[C@H](O)c1ccnc2ccc(OC)cc12,inactive,
CN(C)/N=N/c1nc[nH]c1C(N)=O,inactive,
C[C@]12C=CC(=O)C=C1CC[C@H]1[C@@H]3C[C@@H](O)[C@](O)(C(=O)CO)[C@@]3(C)C[C@H](O)[C@@]12F,inactive,

Structure (SMILES),Potency,"activity change, negative = cytotoxic"
C=C1C[C@H]2[C@@H]3C=C(C)C4=CC(=O)CC[C@]4(C)[C@H]3CC[C@]2(C)[C@@]1(OC(C)=O)C(C)=O,inactive,
NCCS(=O)(=O)O,inactive,
Nc1ccc2c(c1)C(=O)c1ccccc1C2=O,inactive,
CCCCCCC(C)O (stereo not given),inactive,
O=C(O)CCCCCCCCCCCC(=O)O,inactive,
NC[C@H](O)c1ccc(O)c(O)c1,inactive,
CC1(C)NC(=O)N(c2ccc([N+](=O)[O-])c(C(F)(F)F)c2)C1=O,inactive,
CC1=CC(C)(C)Nc2ccccc21,inactive,
COc1ccc(-c2coc3cc(O)cc(O)c3c2=O)cc1,,-13.5% (inactive)
C=CCNCC=C,inactive,
Oc1ccc(C(c2ccc(O)cc2)C(Cl)(Cl)Cl)cc1,,-2.88% (inactive)
CNC[C@H](O)c1ccc(O)c(O)c1,inactive,
O=C(O)c1cc(=O)[nH]c(=O)[nH]1,inactive,
OCCNCCO,inactive,
NCCN,inactive and 21.9 µM (active),
CC(=O)Oc1c(C)c(C)c2c(c1C)CC[C@@](C)(CCC[C@H](C)CCC[C@H](C)CCCC(C)C)O2,inactive,
COCCOCCOCCO,inactive,
CCCCCC=O,inactive,
CC1(C)O[C@@H]2C[C@H]3[C@@H]4C[C@H](F)C5=CC(=O)C=C[C@]5(C)[C@@]4(F)[C@@H](O)C[C@]3(C)[C@]2(C(=O)CO)O1,inactive,
Cc1ccc(C(C)(C)C)c(O)c1,inactive,
